# About 7,900 targets were measured; listed, in parts, are those with a hit and a random draw of the rest. About 0.6% of all pairs of compound and target were hits. Values without a mark were called inactive.
# Assays:
# Assay in all cases: log2 fold change, soluble protein after heating vs DMSO (PISA); higher = thermal stabilisation; K562 cells, 10 uM, 30 min; active = over 0.2 and 3.5 SD of the protein, either way, in both replicates (recomputed)
# bafetinib = compound: Cc1ccc(NC(=O)c2ccc(CN3CC[C@H](N(C)C)C3)c(C(F)(F)F)c2)cc1Nc1nccc(-c2cncnc2)n1 [bafetinib]
# How it was run: (§1)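 Values are thermal stability changes relative to control samples and are taken from duplicates. They are stated as log2 fold changes. Before quantification by TMTpro 16plex LC-MS/MS with equalised channel sums, K562 cells at 2×10^6 cells/mL were treated with 10 μM compound for 30 min, heated in aliquots for 3 min across 48°C-58°C, pooled, extracted in PBS with 0.5% NP-40 at 4°C, and centrifuged at 21,000xg for 90 min to give the soluble supernatant.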
# dasatinib = compound: Cc1nc(Nc2ncc(C(=O)Nc3c(C)cccc3Cl)s2)cc(N2CCN(CCO)CC2)n1 [dasatinib]
# How it was run: as §1
# [1] = compound: Cn1cc(-c2ccc3c(c2)CCN3C(=O)Cc2cccc(C(F)(F)F)c2)c2c(N)ncnc21
# How it was run: as §1
# [2] = compound: Cn1cc(-c2ccc3nnc(C(F)(F)c4ccc5ncccc5c4)n3n2)cn1
# How it was run: as §1
# tipifarnib = compound: Cn1cncc1[C@@](N)(c1ccc(Cl)cc1)c1ccc2c(c1)c(-c1cccc(Cl)c1)cc(=O)n2C [tipifarnib]
# How it was run: as §1
# [3] = compound: NC(=O)Nc1cc(-c2cccc(F)c2)sc1C(=O)N[C@H]1CCCNC1
# How it was run: as §1
# [4] = compound: NC(=O)c1cnc(N[C@@H]2CCCC[C@@H]2N)nc1Nc1cccc(-n2nccn2)c1
# How it was run: as §1
# [5] = compound: NCC(=O)Nc1ccc(-n2nc(C(F)(F)F)cc2-c2ccc3c(ccc4ccccc43)c2)cc1
# How it was run: as §1
# entinostat = compound: Nc1ccccc1NC(=O)c1ccc(CNC(=O)OCc2cccnc2)cc1 [entinostat]
# How it was run: as §1
# [6] = compound: O=C1NC(=O)C(c2cnc3ccccn23)=C1c1cn2c3c(cc(F)cc13)CN(C(=O)N1CCCCC1)CC2
# How it was run: as §1
# [7] = compound: Cc1cccc(CC(=O)N2CCc3c2ccc(-c2cn(C)c4ncnc(N)c24)c3F)n1
# How it was run: as §1
# vorinostat = compound: O=C(CCCCCCC(=O)Nc1ccccc1)NO [vorinostat]
# How it was run: as §1
# nilotinib = compound: Cc1cn(-c2cc(NC(=O)c3ccc(C)c(Nc4nccc(-c5cccnc5)n4)c3)cc(C(F)(F)F)c2)cn1 [nilotinib]
# How it was run: as §1
# [8] = compound: Cc1nc(Nc2n[nH]c3c2CN(C(=O)N[C@H](CN(C)C)c2ccccc2)C3(C)C)c2sccc2n1
# How it was run: as §1
# [9] = compound: Cc1ncc(-c2ccnc(Nc3ccc(S(C)(=O)=O)cc3)n2)n1C(C)C
# How it was run: as §1
# citarinostat = compound: O=C(CCCCCCNC(=O)c1cnc(N(c2ccccc2)c2ccccc2Cl)nc1)NO [citarinostat]
# How it was run: as §1
# [10] = compound: c1cc(OCCN2CCCCC2)cc(-c2n[nH]c3ccc(-c4nnc[nH]4)cc23)c1
# How it was run: as §1
# mubritinib = compound: FC(F)(F)c1ccc(/C=C/c2nc(COc3ccc(CCCCn4ccnn4)cc3)co2)cc1 [mubritinib]
# How it was run: as §1
# [11] = compound: NC1(c2ccc(-c3nc4ccn5c(=O)[nH]nc5c4cc3-c3ccccc3)cc2)CCC1
# How it was run: as §1
# silmitasertib = compound: O=C(O)c1ccc2c(c1)nc(Nc1cccc(Cl)c1)c1ccncc12 [silmitasertib]
# How it was run: as §1
# Sequence of UniProt Q5RL73 (Q5RL73 whole entry, looked up): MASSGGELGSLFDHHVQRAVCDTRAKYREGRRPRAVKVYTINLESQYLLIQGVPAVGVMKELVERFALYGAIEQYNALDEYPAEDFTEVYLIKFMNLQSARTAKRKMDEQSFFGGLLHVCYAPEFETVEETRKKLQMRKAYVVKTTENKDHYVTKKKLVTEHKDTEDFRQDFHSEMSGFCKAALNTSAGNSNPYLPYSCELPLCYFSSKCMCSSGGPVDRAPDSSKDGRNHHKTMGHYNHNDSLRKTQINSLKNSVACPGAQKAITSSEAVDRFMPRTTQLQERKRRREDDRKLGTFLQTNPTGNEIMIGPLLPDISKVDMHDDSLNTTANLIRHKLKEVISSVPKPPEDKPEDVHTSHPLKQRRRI
# Sequence of UniProt O75582 (O75582 whole entry, looked up): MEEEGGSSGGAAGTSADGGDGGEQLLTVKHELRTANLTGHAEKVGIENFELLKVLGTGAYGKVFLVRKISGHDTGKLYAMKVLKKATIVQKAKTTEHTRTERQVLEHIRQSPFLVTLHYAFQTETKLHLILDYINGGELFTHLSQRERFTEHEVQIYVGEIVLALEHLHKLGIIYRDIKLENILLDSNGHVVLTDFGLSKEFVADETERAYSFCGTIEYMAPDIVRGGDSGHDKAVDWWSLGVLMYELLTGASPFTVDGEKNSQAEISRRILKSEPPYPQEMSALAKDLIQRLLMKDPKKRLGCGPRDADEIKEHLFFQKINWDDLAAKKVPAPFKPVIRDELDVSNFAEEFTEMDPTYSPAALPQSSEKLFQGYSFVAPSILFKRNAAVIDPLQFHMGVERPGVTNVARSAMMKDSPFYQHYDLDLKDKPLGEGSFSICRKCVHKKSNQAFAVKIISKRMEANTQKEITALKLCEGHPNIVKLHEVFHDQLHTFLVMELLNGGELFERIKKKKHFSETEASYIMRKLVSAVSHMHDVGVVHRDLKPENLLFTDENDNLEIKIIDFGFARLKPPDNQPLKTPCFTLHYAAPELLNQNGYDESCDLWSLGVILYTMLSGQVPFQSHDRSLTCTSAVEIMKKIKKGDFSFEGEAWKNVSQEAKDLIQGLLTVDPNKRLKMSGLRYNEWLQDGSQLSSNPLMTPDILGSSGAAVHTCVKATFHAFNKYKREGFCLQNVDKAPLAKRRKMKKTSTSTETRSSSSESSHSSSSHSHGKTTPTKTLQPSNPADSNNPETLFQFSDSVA
# Sequence of UniProt O75446 (O75446 whole entry, looked up): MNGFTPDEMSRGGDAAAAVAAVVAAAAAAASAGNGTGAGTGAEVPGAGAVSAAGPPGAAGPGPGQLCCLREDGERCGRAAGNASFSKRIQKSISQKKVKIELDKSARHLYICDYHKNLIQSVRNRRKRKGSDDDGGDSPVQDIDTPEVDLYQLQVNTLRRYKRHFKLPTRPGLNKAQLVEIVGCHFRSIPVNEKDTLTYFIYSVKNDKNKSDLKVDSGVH
# Sequence of UniProt P78332 (P78332 whole entry, looked up): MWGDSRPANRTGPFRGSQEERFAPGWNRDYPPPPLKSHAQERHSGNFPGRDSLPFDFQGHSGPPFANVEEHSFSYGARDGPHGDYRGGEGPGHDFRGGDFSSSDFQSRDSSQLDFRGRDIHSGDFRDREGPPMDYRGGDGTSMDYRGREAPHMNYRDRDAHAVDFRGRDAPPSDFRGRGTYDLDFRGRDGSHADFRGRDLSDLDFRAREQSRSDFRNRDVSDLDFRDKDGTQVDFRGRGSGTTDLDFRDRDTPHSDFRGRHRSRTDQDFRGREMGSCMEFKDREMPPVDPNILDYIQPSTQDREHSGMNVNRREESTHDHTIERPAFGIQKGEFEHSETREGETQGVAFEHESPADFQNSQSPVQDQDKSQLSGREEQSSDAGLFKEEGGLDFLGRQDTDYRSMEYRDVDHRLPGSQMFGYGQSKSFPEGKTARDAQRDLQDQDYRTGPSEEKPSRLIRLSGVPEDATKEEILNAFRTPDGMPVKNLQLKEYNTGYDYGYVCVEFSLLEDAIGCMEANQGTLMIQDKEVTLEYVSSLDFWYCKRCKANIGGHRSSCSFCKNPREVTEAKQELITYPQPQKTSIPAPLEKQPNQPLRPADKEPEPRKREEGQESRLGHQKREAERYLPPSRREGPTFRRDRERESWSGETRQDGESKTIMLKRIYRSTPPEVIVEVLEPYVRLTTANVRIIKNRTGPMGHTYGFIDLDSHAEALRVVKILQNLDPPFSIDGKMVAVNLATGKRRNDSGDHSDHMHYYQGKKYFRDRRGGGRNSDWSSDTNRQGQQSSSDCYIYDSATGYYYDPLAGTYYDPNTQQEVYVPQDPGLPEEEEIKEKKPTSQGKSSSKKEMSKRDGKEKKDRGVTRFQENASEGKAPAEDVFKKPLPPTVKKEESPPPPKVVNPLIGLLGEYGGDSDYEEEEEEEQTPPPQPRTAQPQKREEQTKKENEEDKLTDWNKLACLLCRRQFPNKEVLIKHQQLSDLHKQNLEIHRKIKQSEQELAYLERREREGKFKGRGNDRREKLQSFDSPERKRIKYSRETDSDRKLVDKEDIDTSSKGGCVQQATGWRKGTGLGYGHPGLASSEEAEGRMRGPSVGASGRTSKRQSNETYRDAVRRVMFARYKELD
# Sequence of UniProt O75056 (O75056 whole entry, looked up): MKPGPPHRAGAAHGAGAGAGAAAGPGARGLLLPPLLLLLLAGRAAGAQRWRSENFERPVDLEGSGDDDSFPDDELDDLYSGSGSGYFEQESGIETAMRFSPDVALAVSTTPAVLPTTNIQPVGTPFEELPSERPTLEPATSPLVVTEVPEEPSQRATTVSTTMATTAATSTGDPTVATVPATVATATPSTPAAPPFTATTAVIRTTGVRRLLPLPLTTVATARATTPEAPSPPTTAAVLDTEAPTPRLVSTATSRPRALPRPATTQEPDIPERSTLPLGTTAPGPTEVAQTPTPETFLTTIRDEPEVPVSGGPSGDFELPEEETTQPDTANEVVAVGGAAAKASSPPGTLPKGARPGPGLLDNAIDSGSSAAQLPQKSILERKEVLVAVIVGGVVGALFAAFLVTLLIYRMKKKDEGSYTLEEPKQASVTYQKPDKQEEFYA
# Sequence of UniProt A1X283 (A1X283 whole entry, looked up): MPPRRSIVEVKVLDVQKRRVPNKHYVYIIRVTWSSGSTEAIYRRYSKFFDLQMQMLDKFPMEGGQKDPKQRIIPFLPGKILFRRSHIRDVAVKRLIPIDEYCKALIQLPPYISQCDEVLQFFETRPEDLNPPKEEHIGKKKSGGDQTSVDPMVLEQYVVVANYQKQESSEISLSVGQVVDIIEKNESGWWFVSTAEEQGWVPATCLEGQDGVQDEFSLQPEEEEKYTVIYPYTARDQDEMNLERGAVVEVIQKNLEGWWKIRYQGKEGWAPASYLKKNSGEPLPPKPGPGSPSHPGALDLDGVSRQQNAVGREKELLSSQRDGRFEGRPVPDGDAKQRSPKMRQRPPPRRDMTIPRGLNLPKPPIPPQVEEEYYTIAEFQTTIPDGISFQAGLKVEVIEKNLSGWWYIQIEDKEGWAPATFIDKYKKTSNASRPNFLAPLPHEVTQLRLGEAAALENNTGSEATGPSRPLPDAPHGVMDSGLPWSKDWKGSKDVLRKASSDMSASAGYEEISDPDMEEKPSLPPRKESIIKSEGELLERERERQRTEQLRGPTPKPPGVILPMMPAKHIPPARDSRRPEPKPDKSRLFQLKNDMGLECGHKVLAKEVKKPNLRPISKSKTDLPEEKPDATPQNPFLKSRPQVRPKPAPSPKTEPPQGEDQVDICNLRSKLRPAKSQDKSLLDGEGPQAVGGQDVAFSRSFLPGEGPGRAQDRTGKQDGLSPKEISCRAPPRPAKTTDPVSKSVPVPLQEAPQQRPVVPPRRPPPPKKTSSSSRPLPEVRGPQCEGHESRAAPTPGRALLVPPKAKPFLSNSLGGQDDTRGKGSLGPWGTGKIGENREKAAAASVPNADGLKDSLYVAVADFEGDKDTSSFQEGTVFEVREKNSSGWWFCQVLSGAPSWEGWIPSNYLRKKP
# Sequence of UniProt Q86X27 (Q86X27 whole entry, looked up): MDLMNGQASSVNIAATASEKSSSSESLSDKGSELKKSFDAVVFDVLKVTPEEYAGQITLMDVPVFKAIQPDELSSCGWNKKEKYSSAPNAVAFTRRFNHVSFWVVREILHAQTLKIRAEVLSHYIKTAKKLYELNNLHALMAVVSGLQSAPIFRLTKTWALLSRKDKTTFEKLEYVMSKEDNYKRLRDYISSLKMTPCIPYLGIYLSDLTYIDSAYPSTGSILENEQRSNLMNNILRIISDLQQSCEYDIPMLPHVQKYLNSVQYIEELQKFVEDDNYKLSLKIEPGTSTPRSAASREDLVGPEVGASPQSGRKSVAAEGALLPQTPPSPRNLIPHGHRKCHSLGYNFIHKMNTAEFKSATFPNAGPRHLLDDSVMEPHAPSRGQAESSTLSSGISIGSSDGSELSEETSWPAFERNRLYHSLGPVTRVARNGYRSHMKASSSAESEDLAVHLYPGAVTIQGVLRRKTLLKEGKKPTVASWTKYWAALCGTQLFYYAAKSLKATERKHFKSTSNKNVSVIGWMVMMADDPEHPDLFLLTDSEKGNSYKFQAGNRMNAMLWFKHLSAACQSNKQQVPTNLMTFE
# Sequence of UniProt Q9BY78 (Q9BY78 whole entry, looked up): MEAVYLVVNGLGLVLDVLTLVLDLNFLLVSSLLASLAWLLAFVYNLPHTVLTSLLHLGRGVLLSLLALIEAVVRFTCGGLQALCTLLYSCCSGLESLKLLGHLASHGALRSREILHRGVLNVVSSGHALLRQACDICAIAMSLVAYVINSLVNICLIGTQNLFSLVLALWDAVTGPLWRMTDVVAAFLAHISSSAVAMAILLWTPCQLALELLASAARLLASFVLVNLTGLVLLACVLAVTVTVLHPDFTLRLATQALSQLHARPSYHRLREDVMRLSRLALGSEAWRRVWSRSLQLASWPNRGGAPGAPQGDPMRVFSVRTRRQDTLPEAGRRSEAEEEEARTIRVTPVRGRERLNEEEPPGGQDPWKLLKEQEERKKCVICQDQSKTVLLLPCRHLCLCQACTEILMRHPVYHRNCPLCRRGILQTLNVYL
# Sequence of UniProt Q5VUM1 (Q5VUM1 whole entry, looked up): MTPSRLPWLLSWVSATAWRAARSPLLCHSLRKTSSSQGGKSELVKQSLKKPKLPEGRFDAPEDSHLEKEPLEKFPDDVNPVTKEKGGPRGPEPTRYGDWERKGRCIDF
Target,log2 fold change (bafetinib),log2 fold change (dasatinib),log2 fold change [1],log2 fold change [2],log2 fold change (tipifarnib),log2 fold change [3],log2 fold change [4],log2 fold change [5],log2 fold change (entinostat),log2 fold change [6],log2 fold change [7],log2 fold change (vorinostat),log2 fold change (nilotinib),log2 fold change [8],log2 fold change [9],log2 fold change (citarinostat),log2 fold change [10],log2 fold change (mubritinib),log2 fold change [11],log2 fold change (silmitasertib)
RPAIN isoform 8 (UniProt Q86UA6),-0.064,-0.043,-0.022,-0.142,-0.042,-0.017,-0.044,-0.093,0.014,-0.012,–,–,–,–,–,–,–,–,–,–
RNF26 (UniProt Q9BY78),0.083,–,–,-0.011,–,–,–,-0.161,–,–,0.111,-0.094,–,–,–,–,–,–,–,–
SDC3 (UniProt O75056),–,0.073,-0.019,–,–,0.044,-0.016,0.026,0.035,0.09,0.419,0.211,-0.004,0.07,-0.036,0.354,0.174,–,–,–
SAP30 (UniProt O75446),–,-0.008,-0.073,–,0.068,0.043,0.032,0.287,0.165,0.047,0.076,0.307,0.083,0.01,0.006,–,–,-0.118,0.044,0.106
RPS6KA5 (UniProt O75582),–,–,–,-0.098,-0.07,–,–,–,–,-0.088,–,–,–,–,–,-0.101,0.092,-0.171,-0.138,0.045
RAPGEF4 (UniProt Q8WZA2),-0.075,0.088,0.201,–,–,-0.095,-0.13,-0.04,-0.003,-0.279,–,–,–,–,–,0.161,0.127,0.038,-0.054,0.125
RNF220 isoform 3 (UniProt Q5VTB9),–,–,–,–,-0.282,–,0.115,–,–,–,–,–,–,–,–,–,–,–,–,–
SH3PXD2B (UniProt A1X283),-0.954 (active),–,0.024,–,–,0.066,0.248,0.052,-0.056,0.009,-0.058,-0.128,-0.124,0.129,-0.152,0.032,0.026,0,-0.082,-0.108
SDHAF4 (UniProt Q5VUM1),-0.078,0.034,0.077,–,-0.041,-0.016,0.07,–,-0.021,0.005,–,–,-0.043,-0.003,0.056,0.076,0.108,0.03,-0.111,0.04
SIK3 (UniProt H0Y4E8),–,-0.037,-0.016,0,0.251,-0.022,0.08,-0.038,-0.075,–,-0.122,-0.053,-0.053,-0.179,0.003,-0.053,-0.098,-0.035,-0.22,0.054
SLC12A5 (UniProt Q9H2X9),0.009,-0.034,0.002,–,0.117,-0.111,-0.077,-0.043,-0.05,-0.032,–,–,–,–,–,0.129,-0.062,-0.001,-0.064,0.05
"RAD50, A0A494C0Y7",-0.022,0.028,-0.012,0.016,0.058,-0.032,-0.159,-0.175,-0.103,–,-0.249,-0.086,–,–,–,0.095,-0.279,0.167,-0.28,0.103
RBM6 (UniProt P78332),–,0.025,-0.052,–,0.028,0.099,-0.06,–,-0.317,–,-0.048,-0.012,0.062,-0.109,-0.194,–,–,-0.072,0.222,0.017
RALGPS2 (UniProt Q86X27),-0.072,-0.011,0.043,–,–,–,0.258,0.175,–,0.34,-0.001,0.074,–,–,–,0.219,-0.153,-0.198,-0.08,0.089
SAFB2 (UniProt K7EQU4),-0.053,–,–,–,–,–,–,–,–,0.007,–,–,0.155,0.162,-0.113,–,–,–,–,–
RPS19 (UniProt M0R2L9),–,–,–,–,-0.126,–,-0.159,–,–,–,–,–,0.116,0,-0.267,–,–,0.229,0.453,-0.634
RPS3A (UniProt D6R9B6),–,0.155,–,–,–,-0.41,-0.391,–,-0.234,–,–,–,–,–,–,–,–,–,–,–
RBM48 isoform 2 (UniProt Q5RL73),0.118,–,0.047,-0.457,0.127,-0.334,-0.008,–,0.262,0.029,-0.012,0.005,0.13,-0.006,-0.034,–,–,–,–,–
